Screens: PubChem, several laboratories
An excerpt weighted towards active compounds, which were near 1.4% of everything screened.
PrPC TRFRET: cell surface PrPC inhibition, primary TR-FRET screen | P04156 | TR-FRET read-out | inhibition, % at 13.8 µM | 0.43% of 370,000 active; in the data active = inhibition above about 24%; also: 0% = median of the test wells and 100% = reference compound wells
PrP 5UTR inh: suppresses PrP 5' UTR mRNA reporter expression; cell-based PrP 5' UTR mRNA reporter, plate reader; inhibition, % (no concentration beside the values); 0.35% of 340,000 active; AID 488862; in the data active = inhibition above about 52%; also: 0 = median of the neutral control wells
BJeLR viability: kills HRASV12-expressing BJeLR cells. BJeLR (HRASV12) viability, CellTiter-Glo ATP luminescence, 48 h. inhibition, % (no concentration beside the values). 0.17% of 300,000 active. AID 1554; in the data active = inhibition above about 50%
Mtb hypoxia rep: reduces hypoxia-regulated biosensor signal in M. tuberculosis; M. tuberculosis hypoxia-regulated fluorescent reporter, fluorescence; fluorescence inhibition, % (concentration not given with the values); 0.1% of 300,000 active; AID 1159583; in the data active = fluorescence inhibition mostly above about 23%, no sharp cut-off; inactive = mostly below about 17%
RecA splice inh: blocks M. tuberculosis RecA intein splicing; P9WHJ3; 0.75% of 290,000 active; inhibition, % (test concentration not listed); cell-free RecA intein splicing, fluorescence; in the data active = inhibition above about 30%;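 also: 0% = vehicle wells and 100% = reference inhibitor control wells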
3CLpro inhibitor: SARS-CoV 3CLpro protease inhibition. inhibition, % at 6 µM. recombinant SARS-CoV 3CLpro, quenched FRET peptide cleavage. 0.14% of 290,000 active; in the data active = inhibition above about 12%
GFP chromo cs: counter-screen: blocks GFP chromophore formation; shares compounds with RecA splice inh; cell-free GFP chromophore formation, fluorescence; EC50, µM; 83% of 2,100 active; AID 434968; call rule not given here
Numbers without * were called inactive.

What do the screens show for `CCc1ccc(S(=O)(=O)/N=C2\C=C(Nc3ccc(O)cc3)C(=O)c3ccccc32)cc1`?
PrP 5UTR inh: -22.1; BJeLR viability: 47.9; RecA splice inh: 97.3*; 3CLpro inhibitor: 8.1; GFP chromo cs: 0.498*

Results for COc1ccc(S(=O)(=O)Nc2ccc3c(c2)C(=O)N(C(C)CO)CC(C)C(CN(C)C(=O)Nc2c(C)noc2C)O3)cc1 (stereo not given) ?
Mtb hypoxia rep: 7.0

What do the screens show for `CNC(=O)c1cc(Cl)c(OC)c(OC)c1`?
PrPC TRFRET: -5.6; PrP 5UTR inh: -18.1; BJeLR viability: -1.8; Mtb hypoxia rep: 0.2; RecA splice inh: -0.3; 3CLpro inhibitor: 1.0

How did O=[N+]([O-])c1ccccc1/C=C\C=NN1CCN(c2ccccc2)CC1 do in these assays?
Mtb hypoxia rep: 5.3

Results for COC(=O)c1cc(C)nc2c1C(=O)C(=O)C=C2N1CCOCC1 ?
PrPC TRFRET: -16.0; PrP 5UTR inh: 9.4; BJeLR viability: 9.9; Mtb hypoxia rep: -3.1; RecA splice inh: 95.9*; 3CLpro inhibitor: 2.9; GFP chromo cs: 0.968*

What do the screens show for `O=C1Cc2ccccc2C(=O)N1CCc1ccccc1`?
PrPC TRFRET: 1.9; PrP 5UTR inh: -31.3; BJeLR viability: -6.6; RecA splice inh: 92.3*; 3CLpro inhibitor: 2.4; GFP chromo cs: 5.48*

Results for COc1ccc(CNC(=O)C(c2ccc(C)o2)N(C(=O)c2snc(C(N)=O)c2N)c2ccccc2OC)cc1 (stereo not given) ?
PrPC TRFRET: -3.8; PrP 5UTR inh: -15.6; BJeLR viability: -5.4; Mtb hypoxia rep: 1.1; RecA splice inh: 35.7*; 3CLpro inhibitor: 4.4; GFP chromo cs: >38

What do the screens show for `O=C(Cc1ccc(S(=O)(=O)N2CCOCC2)s1)Nc1ccccc1Br`?
PrPC TRFRET: -6.9; PrP 5UTR inh: -21.6; BJeLR viability: -4.1; Mtb hypoxia rep: 1.5; RecA splice inh: -2.7; 3CLpro inhibitor: 1.8

What do the screens show for `CCOC(=O)NN=C1CC(C)CC(C)(C)C1` (stereo not given)?
Mtb hypoxia rep: 7.9

How did Cc1ccc(NC(=O)/C=C/c2ccc([N+](=O)[O-])s2)c(C)c1 do in these assays?
PrPC TRFRET: -3.9; PrP 5UTR inh: -47.3; BJeLR viability: 14.9; Mtb hypoxia rep: 12.7; RecA splice inh: 0.9; 3CLpro inhibitor: -1.8

Results for O=C(CN1C(=O)S/C(=C\C=C\c2ccccc2)C1=O)Nc1ccc(C(=O)O)cc1 ?
PrPC TRFRET: -5.7; PrP 5UTR inh: -10.0; BJeLR viability: 0.8; Mtb hypoxia rep: 10.9; RecA splice inh: 35.3*; 3CLpro inhibitor: -2.4; GFP chromo cs: >38

Results for N#CC1(NC(=O)COC(=O)c2cc(O)c3ccccc3c2O)CCCCC1 ?
PrP 5UTR inh: -7.9; BJeLR viability: 7.2; Mtb hypoxia rep: -2.8; RecA splice inh: 81.4*; GFP chromo cs: 4.83*

Results for COc1ccc(/C=N/NC(=O)c2nn(-c3ccc(Cl)cc3)c(=O)c3c(N)scc23)cc1 ?
PrPC TRFRET: -20.3; PrP 5UTR inh: -8.4; BJeLR viability: -0.3; RecA splice inh: 40.3*; 3CLpro inhibitor: -1.4; GFP chromo cs: 17.1*

What do the screens show for `CC1COC(=O)C(CC(=O)OC(C)(C)C)CC=CCC(CC(=O)NC(CO)Cc2ccccc2)C(=O)N1` (stereo not given)?
Mtb hypoxia rep: 12.2

Results for COC(=O)Cc1[nH]nc2c1C1(CCSCC1)C(C#N)=C(N)O2 ?
PrPC TRFRET: -10.4; PrP 5UTR inh: -20.1; BJeLR viability: -3.3; Mtb hypoxia rep: 5.0; RecA splice inh: 65.6*; 3CLpro inhibitor: -8.8; GFP chromo cs: 16.7*

What do the screens show for `COc1ccc(NC(=O)C=Cc2cc(Br)ccc2OC)cc1`?
Mtb hypoxia rep: 8.1

What do the screens show for `O=C1NC2(CCN(Cc3ccccc3)CC2)Oc2ccccc21`?
PrPC TRFRET: 7.8; PrP 5UTR inh: -13.0; BJeLR viability: -1.5; Mtb hypoxia rep: -0.6; RecA splice inh: -1.1; 3CLpro inhibitor: 2.5

How did Oc1ccc(C=NN2CCN(c3ccccn3)CC2)cc1 do in these assays?
Mtb hypoxia rep: -8.4

Results for CCCCCC(=O)Cc1cc(O)cc2c1C(=O)Oc1cc(O)c(C(=O)O)c(CCCCC)c1O2 ?
BJeLR viability: -13.8; RecA splice inh: 66.3*; GFP chromo cs: 7.25*

How did CCCc1[nH][nH]c(=O)c1C(c1ccc(Br)cc1)C(C#N)C#N (stereo not given) do in these assays?
PrPC TRFRET: 0.5; PrP 5UTR inh: 2.9; BJeLR viability: 4.1; Mtb hypoxia rep: 7.1; RecA splice inh: 65.8*; 3CLpro inhibitor: -0.4; GFP chromo cs: 10.9*

Results for C=C(C)C1CC=C(C)C(=NNC(=O)c2ccc(NC(=O)CC)cc2)C1 (stereo not given) ?
Mtb hypoxia rep: 3.9

How did Cn1nc(C(F)(F)F)c(C=NOC(=O)c2ccccc2Cl)c1SCc1ccccc1Cl do in these assays?
Mtb hypoxia rep: 8.8

What do the screens show for `O=C(Nc1ccc(Cl)c(Cl)c1)Nc1ccccc1NS(=O)(=O)c1cccs1`?
PrPC TRFRET: 1.3; PrP 5UTR inh: -23.3; BJeLR viability: -3.4; Mtb hypoxia rep: -2.6; RecA splice inh: 31.5*; 3CLpro inhibitor: -5.1; GFP chromo cs: >38

What do the screens show for `CCOc1cc(/C=C(\C#N)C(=O)Nc2cccc(C(=O)O)c2)cc(Br)c1OC(=O)c1ccc(OC)cc1`?
PrPC TRFRET: -1.4; PrP 5UTR inh: -3.6; BJeLR viability: -3.6; Mtb hypoxia rep: 2.2; RecA splice inh: 37.6*; 3CLpro inhibitor: 7.9; GFP chromo cs: 20.8*

Results for Nc1nc2c(nc(Br)n2C2OC3COP(=O)(O)OC3C2O)c(=O)[nH]1 (stereo not given) ?
Mtb hypoxia rep: -4.6

What do the screens show for `COC(=O)CC1c2cc(F)ccc2S(=O)(=O)N1c1ccccc1` (stereo not given)?
Mtb hypoxia rep: 9.1

How did O=C(CCl)N1c2ccccc2CCc2ccccc21 do in these assays?
PrPC TRFRET: 0.8; PrP 5UTR inh: -25.0; BJeLR viability: 10.0; RecA splice inh: 79.9*; 3CLpro inhibitor: 0.6; GFP chromo cs: 21.7*
